According to PubChem BioAssay AID1159580 (chemical genetic matrix, 2015):
Values joined by “and” are separate entries in the source; they are usually repeats but may differ in a detail not shown here. Identical values can stand only once. The campaign covered roughly 5,500 compounds. About 2,000 (36%) were called active. Inconclusive results (about 18%) are left out. No stated cut-off is given here; in the data, active means normalized growth mostly below about 0.91 (no sharp cut-off); inconclusive means no clear call, values can overlap the other calls; inactive means mostly above about 0.92. Some of the results follow.

Experiment: chemical genetic growth profiling, strain panel (AID 1159580);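 further: tested at 20 µM; growth read once vehicle control cultures reached saturation at 30 °C; 1 = growth at the plate median or of vehicle wells; lower values mean less growth of the strain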
Details: growth OD
[1] = S. cerevisiae deletion strains, locus YBR229C, strain ROT2, hits give low values
[2] = S. cerevisiae deletion strains, locus YDL101C, strain DUN1, hits give low values
[3] = S. cerevisiae deletion strains, locus YDL134C, strain PPH21, hits give low values
[4] = S. cerevisiae deletion strains, locus YDR150W, strain NUM1, hits give low values
[5] = S. cerevisiae deletion strains, locus YEL061C, strain CIN8, hits give low values
[6] = S. cerevisiae deletion strains, locus YHR030C, strain SLT2, hits give low values
[7] = S. cerevisiae deletion strains, locus YJR043C, strain POL32, hits give low values
[8] = S. cerevisiae deletion strains, locus YJR075W, strain HOC1, hits give low values
[9] = S. cerevisiae deletion strains, locus YKL190W, strain CNB1, hits give low values
[10] = S. cerevisiae deletion strains, locus YLR039C, strain RIC1, hits give low values
[11] = S. cerevisiae deletion strains, locus YLR262C, strain YPT6, hits give low values
[12] = S. cerevisiae deletion strains, locus YMR263W, strain SAP30, hits give low values
[13] = S. cerevisiae deletion strains, locus YMR307W, strain GAS1, hits give low values
[14] = S. cerevisiae deletion strains, locus YNL322C, strain KRE1, hits give low values
[15] = S. cerevisiae deletion strains, locus YOL006C, strain TOP1, hits give low values
[16] = S. cerevisiae deletion strains, locus YPL055C, strain LGE1, hits give low values
[17] = S. cerevisiae strains, strain wild type, hits give low values
[18] = S. cerevisiae deletion strains, locus YAL013W, strain DEP1, hits give low values
[19] = S. cerevisiae deletion strains, locus YGR078C, strain PAC10, hits give low values
[20] = S. cerevisiae deletion strains, locus YHR087W, strain rtc3, hits give low values
[21] = S. cerevisiae deletion strains, locus YJL187C, strain SWE1, hits give low values
[22] = S. cerevisiae deletion strains, locus YLR058C, strain SHM2 (second series), hits give low values
[23] = S. cerevisiae deletion strains, locus YLR085C, strain ARP6, hits give low values
[24] = S. cerevisiae deletion strains, locus YML094W, strain GIM5, hits give low values
[25] = S. cerevisiae deletion strains, locus YMR219W, strain ESC1, hits give low values
[26] = S. cerevisiae deletion strains, locus YNL153C, strain GIM3, hits give low values
[27] = S. cerevisiae deletion strains, locus YNL298W, strain CLA4 (second series), hits give low values
[28] = S. cerevisiae deletion strains, locus YNR030W, strain Alg12, hits give low values
[29] = S. cerevisiae deletion strains, locus YPL241C, strain CIN2, hits give low values
[30] = S. cerevisiae deletion strains, locus YPR135W, strain CTF4, hits give low values

Measured: normalized growth

CCCCC1(COC(=O)CCC(=O)O)C(=O)N(c2ccccc2)N(c2ccccc2)C1=O
inactive: S. cerevisiae deletion strains, locus YBR021W, strain FUR4, hits give low values 1 | [1] 1 | S. cerevisiae deletion strains, locus YCL029C, strain bik1, hits give low values 1.02 | S. cerevisiae deletion strains, locus YDL035C, strain GPR1, hits give low values 1.01 | S. cerevisiae deletion strains, locus YDL074C, strain BRE1, hits give low values 0.993 | [2] 1 | [3] 1.01 | S. cerevisiae deletion strains, locus YDL185W, strain tfp1, hits give low values 1.01 | S. cerevisiae deletion strains, locus YDL192W, strain arf1, hits give low values 1.01 | S. cerevisiae deletion strains, locus YDR101C, strain arx1, hits give low values 1.01 | [4] 0.992 | S. cerevisiae deletion strains, locus YDR162C, strain NBP2, hits give low values 0.995 | S. cerevisiae deletion strains, locus YDR318W, strain mcm21, hits give low values 1 | S. cerevisiae deletion strains, locus YDR388W, hits give low values 1.01 | S. cerevisiae deletion strains, locus YDR502C, strain sam2, hits give low values 1.01 | [5] 1 | S. cerevisiae deletion strains, locus YER110C, hits give low values 1.02 | S. cerevisiae deletion strains, locus YER155C, strain BEM2, hits give low values 1 | S. cerevisiae deletion strains, locus YER167W, strain BCK2, hits give low values 1 | S. cerevisiae deletion strains, locus YGL078C, strain dbp3, hits give low values 0.996 | S. cerevisiae deletion strains, locus YGL086W, strain mad1, hits give low values 1 | S. cerevisiae deletion strains, locus YGL248W, strain PDE1, hits give low values 1.01 | S. cerevisiae deletion strains, locus YGR135W, strain pre9, hits give low values 1.02 | S. cerevisiae deletion strains, locus YGR252W, strain gcn5, hits give low values 1.06 | [6] 1 and 1.05 | S. cerevisiae deletion strains, locus YHR079C, strain IRE1 (second series), hits give low values 1.01 | S. cerevisiae deletion strains, locus YHR079C, strain IRE1, hits give low values 1.04 | S. cerevisiae deletion strains, locus YHR094C, strain hxt1, hits give low values 1.01 | S. cerevisiae deletion strains, locus YHR129C, strain ARP1, hits give low values 1 | S. cerevisiae deletion strains, locus YHR200W, strain rpn10, hits give low values 1.01 | S. cerevisiae deletion strains, locus YIL066C, strain RNR3, hits give low values 1.01 | S. cerevisiae deletion strains, locus YIL073C, strain SPO22, hits give low values 1.09 | S. cerevisiae deletion strains, locus YIL125W, strain kgd1, hits give low values 0.991 | S. cerevisiae deletion strains, locus YIR030C, strain dcg1, hits give low values 1.01 | S. cerevisiae deletion strains, locus YJL095W, strain BCK1, hits give low values 1.01 and 1.05 | S. cerevisiae deletion strains, locus YJL134W, strain LCB3, hits give low values 0.996 | S. cerevisiae deletion strains, locus YJL168C, strain set2, hits give low values 1 | S. cerevisiae deletion strains, locus YJL187C, strain SWE1 (second series), hits give low values 1.01 | [7] 0.989 | S. cerevisiae deletion strains, locus YJR066W, strain TOR1, hits give low values 0.967 | [8] 1.01 | S. cerevisiae deletion strains, locus YKL009W, strain mrt4, hits give low values 1.03 | S. cerevisiae deletion strains, locus YKL068W, hits give low values 1 | S. cerevisiae deletion strains, locus YKL085W, strain MDH1 (second series), hits give low values 0.972 | S. cerevisiae deletion strains, locus YKL085W, strain MDH1, hits give low values 0.972 | [9] 0.993 | S. cerevisiae deletion strains, locus YKR001C, strain vps1, hits give low values 1.01 | [10] 0.912 | S. cerevisiae deletion strains, locus YLR058C, strain SHM2, hits give low values 1 | S. cerevisiae deletion strains, locus YLR102C, strain apc9, hits give low values 1 | S. cerevisiae deletion strains, locus YLR113W, strain HOG1, hits give low values 0.952 | [11] 0.913 | S. cerevisiae deletion strains, locus YLR268W, strain sec22, hits give low values 1.02 | S. cerevisiae deletion strains, locus YLR330W, strain CHS5, hits give low values 0.993 | S. cerevisiae deletion strains, locus YLR342W, strain FKS1 (second series), hits give low values 0.993 | S. cerevisiae deletion strains, locus YLR371W, strain rom2, hits give low values 1.01 | S. cerevisiae deletion strains, locus YLR418C, strain cdc73, hits give low values 1.03 | S. cerevisiae deletion strains, locus YML016C, strain PPZ1, hits give low values 1 | S. cerevisiae deletion strains, locus YML032C, strain rad52, hits give low values 1 | S. cerevisiae deletion strains, locus YML124C, strain tub3, hits give low values 1.01 | S. cerevisiae deletion strains, locus YMR078C, strain ctf18, hits give low values 1 | S. cerevisiae deletion strains, locus YMR223W, strain ubp8, hits give low values 1.01 | [12] 0.998 | [13] 1.05 | S. cerevisiae deletion strains, locus YNL067W, strain RPL9B, hits give low values 0.998 | S. cerevisiae deletion strains, locus YNL128W, strain TEP1, hits give low values 1.02 | S. cerevisiae deletion strains, locus YNL183C, strain NPR1, hits give low values 0.945 | S. cerevisiae deletion strains, locus YNL233W, strain BNI4, hits give low values 1 | S. cerevisiae deletion strains, locus YNL250W, strain rad50, hits give low values 1 | S. cerevisiae deletion strains, locus YNL271C, strain bni1, hits give low values 1.01 | S. cerevisiae deletion strains, locus YNL298W, strain CLA4, hits give low values 1.01 | S. cerevisiae deletion strains, locus YNL307C, strain MCK1, hits give low values 1.02 | [14] 0.997 | S. cerevisiae deletion strains, locus YNR052C, strain pop2, hits give low values 1.01 | [15] 0.991 | S. cerevisiae deletion strains, locus YOL012C, strain htz1 1.51 | S. cerevisiae deletion strains, locus YOL147C, strain pex11, hits give low values 1.01 | S. cerevisiae deletion strains, locus YOR061W, strain CKA2, hits give low values 1 | S. cerevisiae deletion strains, locus YOR069W, strain VPS5, hits give low values 1 | S. cerevisiae deletion strains, locus YOR136W, strain idh2, hits give low values 1.02 | S. cerevisiae deletion strains, locus YOR144C, strain elg1, hits give low values 1.01 | S. cerevisiae deletion strains, locus YOR184W, strain ser1, hits give low values 1.02 | S. cerevisiae deletion strains, locus YOR231W, strain MKK1, hits give low values 1.02 | S. cerevisiae deletion strains, locus YOR316C, strain cot1, hits give low values 1.02 | [16] 0.989 | S. cerevisiae deletion strains, locus YPL256C, strain CLN2, hits give low values 1.02 | S. cerevisiae deletion strains, locus YPR119W, strain clb2, hits give low values 1.01 | S. cerevisiae deletion strains, locus YPR141C, strain kar3, hits give low values 1 | S. cerevisiae deletion strains, locus YPR163C, strain tif3, hits give low values 1.02 | S. cerevisiae deletion strains, locus YPR167C, strain met16, hits give low values 1.01 | S. cerevisiae deletion strains, strain wtn01, hits give low values 1.02 | [17] 0.995

CCSc1sc(C(=O)OC)c(-c2ccc(Cl)cc2)c1C#N
inactive: [18] 1.01 | [1] 0.985 | [2] 1.02 | [3] 0.964 | [4] 1.06 | [5] 0.917 | [19] 0.995 | S. cerevisiae deletion strains, locus YGR229C, strain SMI1, hits give low values 0.989 | [6] 0.989 | [20] 1 | [21] 0.983 | [7] 1.05 | [8] 0.968 | [9] 0.99 | [10] 1.01 | [22] 0.986 | [23] 0.817 | [11] 0.999 | [24] 0.946 | [25] 0.992 | [12] 1.07 | [13] 0.972 | [26] 0.994 | [27] 0.94 | [14] 0.99 | [28] 0.954 | [16] 1.08 | [29] 0.96 | [30] 1.01

COC(=O)c1ccc(-c2ccc(Cl)cc2)s1
active: [18] 0.898 | [1] 0.901 | S. cerevisiae deletion strains, locus YCL061C, strain MRC1, hits give low values 0.858 | [5] 0.87 | [19] 0.914 | [6] 0.587 | [20] 0.909 | [8] 0.88 | [9] 0.913 | [10] 0.497 | [22] 0.907 | [23] 0.577 | [11] 0.435 | [25] 0.908 | [13] 0.629 | [26] 0.872 | [27] 0.79 | [14] 0.92 | [28] 0.869 | [15] 0.637 | [29] 0.83 | [30] 0.597
inactive: [2] 0.906 | [4] 0.893 | [21] 0.961 | [7] 0.927 | [24] 0.871 | [12] 0.893 | [16] 1.08 | [17] 0.928
